Tau ThT inhib: inhibitors of human tau fibril formation, thioflavin T binding; P10636; AID 1460; 270,000 compounds, 2.1% hits; recombinant tau K18 P301L, heparin-induced fibrillization, ThT fluorescence; Potency, µM (series often up to 57.4 µM), for inactives: at the top dose activity, negative = inhibition, most hits filed as inhibitors; note: nearly all actives have a fitted effect of over 55% in size
Target sequence (P10636 561-689 P618L limits assumed): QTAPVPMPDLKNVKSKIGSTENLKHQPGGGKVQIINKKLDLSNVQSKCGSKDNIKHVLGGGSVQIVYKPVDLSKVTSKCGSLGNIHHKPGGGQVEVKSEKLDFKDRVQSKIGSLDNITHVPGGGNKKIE
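ThT emission at 510 nm, taken 1 hr after adding 30 uM dye, quantifies aggregates formed when 20 uM heparin acts on human tau K18 P301L for 6 hr at 37 C.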
RORgamma inh: blocks mouse ROR gamma transcriptional activity | AID 2551 | P51450 | Potency, µM (doses to about 53.6 µM), inactives show at the top dose activity change, negative = inhibition, actives largely listed as inhibitors | 310,000 compounds, 5.4% hits | Drosophila S2 Gal4-RORgamma UAS-luciferase reporter, 20 h; note: nearly all actives have a fitted effect of over 60% in size
Target sequence (P51450 whole entry, looked up, the tested form may be a part): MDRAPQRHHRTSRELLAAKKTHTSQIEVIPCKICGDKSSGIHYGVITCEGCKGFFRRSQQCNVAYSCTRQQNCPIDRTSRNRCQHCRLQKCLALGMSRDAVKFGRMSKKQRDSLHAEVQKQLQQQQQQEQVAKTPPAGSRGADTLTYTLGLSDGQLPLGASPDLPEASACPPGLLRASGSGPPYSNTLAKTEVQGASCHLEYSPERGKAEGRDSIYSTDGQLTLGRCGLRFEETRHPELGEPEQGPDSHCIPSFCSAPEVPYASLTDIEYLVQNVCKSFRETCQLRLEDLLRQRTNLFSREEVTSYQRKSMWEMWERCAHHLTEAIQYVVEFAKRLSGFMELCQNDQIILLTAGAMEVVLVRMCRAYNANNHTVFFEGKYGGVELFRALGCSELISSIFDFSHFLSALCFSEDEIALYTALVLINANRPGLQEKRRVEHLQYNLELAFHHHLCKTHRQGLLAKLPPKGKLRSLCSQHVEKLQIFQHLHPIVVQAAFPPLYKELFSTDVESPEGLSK
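Drosophila S2 cells stably expressing Gal4-DBD/mouse RORγ fusion under metallothionein promoter plus UAS-luciferase; compound 1 h, then 700 uM CuSO4 induction for 20 h at ambient temperature; inhibition read as reduced luminescence.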
Tau FP inhib: blocks human tau fibril formation measured by polarization; P10636; K18 P301L tau heparin fibrillization, Alexa594 FP, 6 h; Potency, µM (series often up to 57.7 µM), for inactives: at the highest dose activity, negative = inhibition, hits mostly inhibitors; 280,000 compounds, 0.39% hits; note: nearly all actives have a fitted effect of over 55% in size
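Quantitative HTS format: compounds meet 15 uM recombinant K18 P301L tau and Alexa 594-tau tracer in 100 mM sodium acetate pH 7; 20 uM heparin triggers fibrillization at 37 C over 6 hr; FP gives the signal.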
VP16 counter: Gal4-VP16 reporter inhibition counter-screen; Drosophila S2 Gal4-VP16 UAS-luciferase, luminescence, 20 h; Potency, µM (titrated, usually from 53.6 µM), inactives show at the highest dose activity, negative = inhibition, actives largely listed as inhibitors; 310,000 compounds, 3.5% hits;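 note: Gal4-VP16 expression switched on by copper sulfate through the metallothionein promoter; nearly all actives have a fitted effect of over 50% in size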
Tau fluor counter: counter-screen for tau fibril formation inhibitors; tau K18 P301L Alexa594 fluorescence, heparin fibrillization; Potency, µM (top dose mostly 57.7 µM), for the others: top-dose activity change, negative = decrease; 280,000 compounds, 0.93% hits; AID 1463; note: nearly all actives have a fitted effect of over 55% in size
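Human tau K18 P301L (15 uM unlabeled, 0.24 uM Alexa 594-labeled) in 100 mM sodium acetate pH 7 with 20 uM heparin, 6 hr at 37 C. ThT 30 uM added, 1 hr ambient; Alexa 594 FP and total fluorescence read at 555/632 nm.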
An asterisk follows results filed as active; ? = inconclusive; · = no result shown; [ ] = dose if it differs, or a comment. In the library only some 7.3% were active in any assay of this set; here they are far more common. Calls come from the whole dose curve; as a rule, active = well fitted curve in the direction sought with a large enough effect; inconclusive = small, poorly fitted or top-dose-only effect, or another doubt; inactive = no such curve, though single readings can be large; an effect the other way counts as inactive or inconclusive. % is set by controls: 0 for no effect and ±100 for the full control effect; potency is the fitted concentration of half-maximal effect.

SMILES	Tau ThT inhib	RORgamma inh	Tau FP inhib	VP16 counter	Tau fluor counter
Cc1nn(-c2ccc(NC(=O)c3ccncc3)cc2)c(C)c1Cl	·	?	·	7.9µM*	·
COc1ccc(NC(=O)Cn2c(=O)n(Cc3ccc4c(c3)OCO4)c(=O)c3ccc(C(=O)NC4CCCCC4)cc32)cc1	8%	·	?	·	-28%
Cc1nc(Nc2ccc(Cl)cc2)cc(-c2ccccc2)n1	21%	·	28µM*	·	13µM*[quencher]
O=C(Nc1ccc(OCc2cc(=O)n3c4c(sc3n2)CCCC4)cc1)c1cccc(F)c1	?	·	-9%	·	-14%
Cc1nc2ccccc2c2c(N)c3ccccc3n12	10µM*	10%	?	-26%	-23%
O=C(COc1ccccc1F)Nc1nnc(SCc2cc(=O)n3ccccc3n2)s1	-10%	·	4%	·	-1%
COc1ccc(OCC(O)CNC(=O)c2ccc(Br)cc2)cc1 (configuration not stated)	-10%	23%	3%	8%	-1%
CC(C)C(=O)NC(c1cccc([N+](=O)[O-])c1)c1ccc2cccnc2c1O (configuration not stated)	·	2.8µM*	·	2.5µM*	·
Cc1cc(C)c(S(=O)(=O)N(C2=NCCS2)S(=O)(=O)c2c(C)cc(C)cc2C)c(C)c1	-9%	16µM*	-18%	-8%	-19%
COc1ccc(/C=N/Nc2nccnc2Cl)cc1	?	?	-4%	?	-11%
Cc1cc(C)cc(NC(=O)CCc2nnc3n(CC(C)C)c(=O)c4ccccc4n23)c1	-9%	·	-1%	·	-6%
CCOc1ccc(-c2cnc3n2CCCCC3)cc1	·	11µM*	·	?	·
Cc1ccc(N=N/C(=C\O)C(=O)c2ccncc2)cc1	28µM*	-1%	-3%	-9%	-25%
CCOC(=O)c1c(NC(=O)CSc2nc3ccccc3o2)sc(C(C)=O)c1C	-17%	13µM*	4%	?	-19%
COc1ccc(/C=N/NC(=O)Cc2csc(Nc3cccc(C(F)(F)F)c3)n2)cc1C	?	?	?	0%	18µM*[quencher]
CCOC(=O)N1CCN(C(=S)NC(=O)c2ccc(F)cc2)CC1	-3%	2µM*	-2%	3.5µM*	4%
O=C1c2ccccc2C(=O)c2c(NCCCN(CCO)CCO)cccc21	14µM*	-40%	1%	-23%	?
CCCCCCCCn1c(=O)c(C(=O)OCC)c(O)c2ccccc21	-15%	11%	4%	7%	-8%
COc1cccc(NC(=O)CSc2nnnn2C2CCCCC2)c1	·	17%	·	21%	·
COc1ccc(Nc2nc3ccccc3n2C)cc1	·	-22%	·	7%	·
O=C(Nc1nc(-c2ccccn2)cs1)C1CCCC1	-18%	8.9µM*	0%	?	-11%
Cc1cccc(N2CCN(C(=O)COc3cccc4c3OC(C)(C)C4)CC2)c1C	8%	?	-5%	3.2µM*	4%
CN1CCN(c2ccc(NC(=O)C(C)(c3ccccc3)c3ccccc3)cc2)CC1	·	9%	·	-2%	·
CCN(CC)c1ccc(/C=N/NC(=O)CCC(=O)NCc2ccccc2)c(O)c1	-13%	3.2µM*	7%	?	-20%
COc1cccc(C(C)NC(=S)NCc2ccc(F)cc2)c1 (configuration not stated)	·	5µM*	·	8.9µM*	·
SMILES	Tau ThT inhib	RORgamma inh	Tau FP inhib	VP16 counter	Tau fluor counter
O=c1c(S(=O)(=O)c2ccc(Cl)cc2)cn(Cc2ccc(F)cc2)c2ccc(F)cc12	?	·	-7%	·	?
C=CCOC(=O)C(C(C)=O)C(NC(=O)OC)c1ccc(F)cc1 (configuration not stated)	-10%[11.5 µM]	1%[10 µM]	6%[11.6 µM]	-4%[10 µM]	-9%[11.6 µM]
CCCCOc1ncnc2c1[nH]c1ccc(C)cc12	-17%	-24%	-8%	10µM*	-21%
COCCCNC(=O)COC(=O)c1ccc(-c2nc3ccccc3s2)s1	-12%	2.8µM*	-9%	0.28µM*	-9%
O=C(C=C=Nc1ccccc1)C(=O)N=C=Cc1ccccc1	10µM*	4µM*	?	7.1µM*	?
COc1ccc(C2CC(c3ccccc3)Oc3c(C)ccc(C(C)C)c32)cc1 (configuration not stated)	·	-1%	·	3%	·
Fc1cc(NC(=S)NCc2ccc(CNC(=S)Nc3ccc(Cl)c(F)c3)cc2)ccc1Cl	17%	-33%	4µM*	-10%	-24%
NNc1nc(-c2ccccc2)c2cc(Br)ccc2n1	·	2.5µM*	·	-14%	·
COc1cc(C(c2c(C)[nH][nH]c2=O)c2c(C)[nH][nH]c2=O)cc([N+](=O)[O-])c1O	14µM*	?	?	-14%	-25%
CCOC(=O)Cn1c(=O)oc2cc(S(=O)(=O)NCCCc3ccccc3)ccc21	-2%	?	-3%	13µM*	-14%
CCN=c1scc(-c2ccco2)n1/N=C/c1ccc(O)cc1	7.1µM*	0.1µM*	8%	0.5µM*	14µM*[quencher]
C[C@@H]1OC(Oc2ccccc2-c2cc(=O)c3c(O)cc(O)c([C@@H]4O[C@H](CO)[C@@H](O)[C@H](O)[C@H]4O)c3o2)[C@H](O)[C@H](O)[C@H]1O (some centres not stated)	·	-17%	·	-4%	·
COC(=O)c1sccc1N/N=C/c1cccc(OC)c1O	13%	?	?	16µM*	12%
COc1cc(SC)ccc1C(=O)Nc1ccccn1	·	8.9µM*	0%	10µM*	0%
O=S(=O)(NCCCCCCc1ccccc1)c1cccc2c(Cl)cccc12	-11%	16%	-10%	5%	-28%
Cc1cc(C)nc(SCC(=O)c2ccc(O)c(O)c2)n1	·	-44%	·	?	·
CC(C)[C@@H]1NC(=O)[C@H](CCCCN)NC(=O)[C@@H](Cc2c[nH]c3ccccc23)NC(=O)[C@H](Cc2ccc(O)cc2)NC(=O)[C@@H](NC(=O)[C@H](N)Cc2ccccc2)CSSC[C@@H](C(=O)N[C@@H](Cc2c[nH]c3ccccc23)C(N)=O)NC1=O	·	3%	·	-1%	·
O=C(Oc1csc(=S)n1C(=O)c1ccccc1)c1ccccc1	11µM*	?	-16%	-11%	-25%
O=C1c2ccccc2C(=O)c2c(Nc3ccc(CCO)cc3)ccc(O)c21	2.8µM*	-13%	?	?	1.8µM*[quencher]
COc1ccc(C)cc1NC(=O)C1CCN(C(=O)c2ccc(C(C)(C)C)cc2)CC1	·	14%	·	?	·
C=C1CCN(C(CC(C)C)C(=O)NCc2ccc(Cl)cc2)S(=O)(=O)c2ccccc21 (configuration not stated)	·	0%	·	18%	·
